Measured values reported in PubChem BioAssay.
For part of these data: Results with a measured potency or affinity are listed apart. The source made the active and inactive calls.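 Rule for the calls, unless noted: active = calcium signal cut by more than 3 SD below the full-agonist control yet still positive, in both repeats and the earlier primary screen; inactive = the rest.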

Legend:
[1] = test system: TRPC4 beta (transient receptor potential cation channel C4), mouse; assay: TRPC4 cation channel opening, retest – cell-based, Fluo4 calcium, HEK293 TRPC4beta/mu-opioid, duplicates, 10 µM, confirmation (AID 2426;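 active = fluorescence ratio normalized to control raised more than 50% in primary screen plus both repeat runs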;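 note: percent rise of integrated ratio over buffer wells lacking compound which define 0%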); conditions: Fluo4 calcium fluorescence, at 10 µM; stronger effect = higher value
[2] = test system: transient receptor potential cation channel C4 beta (TRPC4), mouse; assay: TRPC4 cation channel opening, second retest – cell-based, second round, Fluo4, HEK293 TRPC4beta/mu-opioid, 1 µM, confirmation (AID 2461;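 active = primary screen active and over 50% activation in each of two duplicate runs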;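 for activation: 0% = wells without test compound as baseline of integrated fluorescence ratio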); conditions: Fluo4 calcium fluorescence, at 1 µM; stronger effect = higher value
[3] = test system: TRPC4 (transient receptor potential cation channel C4 beta), mouse; assay: potentiation of DAMGO EC20 TRPC4 response – cell-based, second round, Fluo-4, HEK293 TRPC4beta/mu-opioid, 1 µM, confirmation (AID 2554;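 active = primary screen hit whose fluorescence ratio, in both repeats, exceeds the weak agonist control mean by 3 SD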); conditions: DAMGO EC20, Fluo-4 calcium flux, at 1 µM; stronger effect = higher value
[4] = test system: TRPC4 beta (transient receptor potential cation channel C4), mouse; assay: potentiation of DAMGO EC20 TRPC4 response – cell-based, Fluo-4, HEK293 TRPC4beta/mu-opioid, confirmation (AID 2555;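 active = primary screen hit whose calcium fluorescence ratio, in both repeats, exceeds the weak agonist control mean by 3 SD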); conditions: DAMGO EC20, Fluo-4 calcium flux, at 10 µM; stronger effect = higher value
[5] = molecular target: Short transient receptor potential channel 4 (Mus musculus) (UniProt Q9QUQ5); assay: blockers of DAMGO-evoked TRPC4 calcium flux – cell-based, Fluo4, HEK293 TRPC4beta/mu-opioid, confirmation (AID 2636); conditions: at 10 µM; stronger effect = higher value
[6] = molecular target: Short transient receptor potential channel 4 (Mus musculus) (UniProt Q9QUQ5); assay: blockers of DAMGO-evoked TRPC4 calcium flux – cell-based, second round, Fluo4, HEK293 TRPC4beta/mu-opioid, 1 µM, confirmation (AID 2637;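 active = calcium signal ratio cut to more than 3 SD under the fully stimulated control mean yet still positive, in both repeats and the primary screen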); conditions: at 1 µM; stronger effect = higher value
[7] = molecular target: Short transient receptor potential channel 4 (Mus musculus) (UniProt Q9QUQ5); assay: potentiation of DAMGO-evoked TRPC4 calcium signal – cell-based, HEK293 TRPC4/mu-opioid, Fluo-4 calcium, EC20 DAMGO, dose response (AID 434941;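 active = earlier screen potentiator hit that boosts the TRPC4 ion channel at some dose, with a dose response; inactive = no potentiation, no dose response, or not a prior hit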;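 note: calcium entry triggered by an EC20 dose of DAMGO at the co-expressed mu-opioid receptor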)
[8] = molecular target: Short transient receptor potential channel 4 (Mus musculus) (UniProt Q9QUQ5); assay: block of DAMGO-driven TRPC4 calcium entry – cell-based, HEK293 TRPC4/mu-opioid, Fluo-4 calcium, dose response (AID 434942;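 active = primary screen inhibitor hit that blocks the TRPC4 channel at some tested dose, yielding a dose curve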)
[9] = molecular target: Short transient receptor potential channel 6 (Mus musculus) (UniProt Q61143); assay: TRPC6 blockade by TRPC4 inhibitor hits – cell-based, HEK293, membrane potential dye, duplicate, selectivity assay for TRPC4 inhibitor project, confirmation (AID 434948;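 active = active in primary screen and both duplicates, each dropping signal beyond three positive-control SD with fluorescence still positive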); conditions: HEK293 TRPC6, membrane potential dye fluorescence, at 10 µM, stimulated with maximal-effect acetylcholine; stronger effect = higher value
[10] = molecular target: Short transient receptor potential channel 6 (Mus musculus) (UniProt Q61143); assay: TRPC6 opening by TRPC4 activator hits – cell-based, HEK293, membrane potential dye, duplicate, selectivity assay for TRPC4 activator project, confirmation (AID 434950;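 active = membrane potential signal rise above negative control mean plus 3 SD in both duplicates, also active in the earlier TRPC4 screen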;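 for activation: 0% = buffer only wells and 100% = acetylcholine maximal-effect wells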); conditions: HEK293 TRPC6, membrane potential fluorescence, at 10 µM; activation: stronger effect = higher value; outcome: activation
[11] = molecular target: Short transient receptor potential channel 6 (Mus musculus) (UniProt Q61143); assay: positive modulators of mouse TRPC6 channel – HEK293 cells, membrane potential dye, duplicate, selectivity assay for TRPC4 potentiator project, confirmation (AID 434952;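 active = compound raising the membrane signal above positive-control mean plus 3 SD in both repeats, and a primary screen hit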); conditions: HEK293 TRPC6, membrane potential dye fluorescence, at 10 µM, maximal acetylcholine added after compound; stronger effect = higher value
[12] = molecular target: Short transient receptor potential channel 4 (Mus musculus) (UniProt Q9QUQ5); assay: calcium flux activators in TRPC4/5HT1a cells, counter-screen for TRPC4 activator project, cell-based, second counter screen, HEK293 TRPC4/5HT1a, Fluo-4 (AID 434977;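 active = calcium signal rise above buffer-control mean plus 5 SD in both duplicates, and also a hit in the primary screen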;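 for activation: plate controls were assay buffer for no effect and maximal serotonin response for full effect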); conditions: Fluo-4 calcium flux, at 10 µM; stronger effect = higher value
[13] = serotonin-gated TRPC4 signal block – cell-based, second counter screen, HEK293 TRPC4/5HT1a, Fluo-4, counter-screen for TRPC4 inhibitor project, confirmation (AID 434978;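 active = primary screen active whose calcium signal fell more than 3 SD beyond the full-serotonin control mean in both duplicate plates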;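 note: serotonin given first at submaximal then at maximal dose after compound preincubation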); conditions: Fluo-4 calcium flux, at 10 µM, serotonin added to trigger calcium flux; stronger effect = higher value
[14] = test system: TRPC4 (mouse), co-expressed with 5HT1a in HEK293; assay: enhancement of serotonin-evoked TRPC4 response – cell-based, second counter screen, HEK293 TRPC4/5HT1a, Fluo-4, counter-screen for TRPC4 potentiator project, confirmation (AID 434979;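 active = signal rise over 3 SD above mean of control wells given weak agonist, in both repeats and first screen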); conditions: Fluo-4 calcium flux, at 10 µM, serotonin added at its EC20 dose; stronger effect = higher value
[15] = nonspecific calcium rise without TRPC4 – cell-based, HEK293 mu-opioid receptor line, counter-screen for TRPC4 activator project, confirmation (AID 449723;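 active = hit in primary screen, with calcium signal over 5 SD above buffer well mean in both duplicates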;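 note: counter screen cells carry the mu-opioid receptor alone and lack TRPC4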); conditions: HEK293 mu-opioid cells, Fluo-4 calcium fluorescence, at 10 µM; stronger effect = higher value
[16] = nonspecific potentiation of DAMGO calcium response – cell-based, HEK293 mu-opioid receptor line, counter-screen for TRPC4 allosteric potentiator project, confirmation (AID 449724;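 active = calcium signal rise more than 3 SD above the low-dose agonist control mean, in both duplicate plates and the primary screen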); conditions: HEK293 mu-opioid receptor cells, Fluo-4 calcium flux, at 10 µM, compound added before EC20 DAMGO stimulus; stronger effect = higher value

Short transient receptor potential channel 4 (Mus musculus), sequence (Q9QUQ5 whole entry, looked up): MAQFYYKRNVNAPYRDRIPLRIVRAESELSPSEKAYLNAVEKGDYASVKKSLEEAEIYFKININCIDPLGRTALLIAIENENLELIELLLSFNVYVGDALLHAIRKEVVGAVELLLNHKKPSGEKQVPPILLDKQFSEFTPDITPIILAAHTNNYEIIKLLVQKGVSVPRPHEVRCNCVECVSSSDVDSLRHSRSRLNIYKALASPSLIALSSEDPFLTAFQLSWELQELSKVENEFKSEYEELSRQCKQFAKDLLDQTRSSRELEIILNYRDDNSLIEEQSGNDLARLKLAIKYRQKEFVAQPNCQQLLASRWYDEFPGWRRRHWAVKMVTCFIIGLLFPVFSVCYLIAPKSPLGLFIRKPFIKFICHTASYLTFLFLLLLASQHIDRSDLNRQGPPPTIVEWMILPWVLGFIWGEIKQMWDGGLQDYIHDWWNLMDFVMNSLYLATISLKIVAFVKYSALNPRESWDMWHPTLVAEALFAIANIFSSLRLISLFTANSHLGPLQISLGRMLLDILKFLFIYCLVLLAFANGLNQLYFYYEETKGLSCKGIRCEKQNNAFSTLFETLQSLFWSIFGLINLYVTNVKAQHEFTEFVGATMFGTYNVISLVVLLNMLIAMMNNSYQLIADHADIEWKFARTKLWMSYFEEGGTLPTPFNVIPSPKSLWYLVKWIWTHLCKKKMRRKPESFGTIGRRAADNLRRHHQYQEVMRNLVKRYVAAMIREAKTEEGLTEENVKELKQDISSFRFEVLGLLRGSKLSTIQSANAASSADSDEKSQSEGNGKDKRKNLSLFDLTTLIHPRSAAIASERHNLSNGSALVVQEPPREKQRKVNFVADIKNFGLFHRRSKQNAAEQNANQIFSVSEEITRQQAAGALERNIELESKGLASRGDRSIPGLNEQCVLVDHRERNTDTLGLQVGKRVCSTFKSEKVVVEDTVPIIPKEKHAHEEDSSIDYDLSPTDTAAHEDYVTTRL
Short transient receptor potential channel 6 (Mus musculus), sequence (Q61143 whole entry, looked up): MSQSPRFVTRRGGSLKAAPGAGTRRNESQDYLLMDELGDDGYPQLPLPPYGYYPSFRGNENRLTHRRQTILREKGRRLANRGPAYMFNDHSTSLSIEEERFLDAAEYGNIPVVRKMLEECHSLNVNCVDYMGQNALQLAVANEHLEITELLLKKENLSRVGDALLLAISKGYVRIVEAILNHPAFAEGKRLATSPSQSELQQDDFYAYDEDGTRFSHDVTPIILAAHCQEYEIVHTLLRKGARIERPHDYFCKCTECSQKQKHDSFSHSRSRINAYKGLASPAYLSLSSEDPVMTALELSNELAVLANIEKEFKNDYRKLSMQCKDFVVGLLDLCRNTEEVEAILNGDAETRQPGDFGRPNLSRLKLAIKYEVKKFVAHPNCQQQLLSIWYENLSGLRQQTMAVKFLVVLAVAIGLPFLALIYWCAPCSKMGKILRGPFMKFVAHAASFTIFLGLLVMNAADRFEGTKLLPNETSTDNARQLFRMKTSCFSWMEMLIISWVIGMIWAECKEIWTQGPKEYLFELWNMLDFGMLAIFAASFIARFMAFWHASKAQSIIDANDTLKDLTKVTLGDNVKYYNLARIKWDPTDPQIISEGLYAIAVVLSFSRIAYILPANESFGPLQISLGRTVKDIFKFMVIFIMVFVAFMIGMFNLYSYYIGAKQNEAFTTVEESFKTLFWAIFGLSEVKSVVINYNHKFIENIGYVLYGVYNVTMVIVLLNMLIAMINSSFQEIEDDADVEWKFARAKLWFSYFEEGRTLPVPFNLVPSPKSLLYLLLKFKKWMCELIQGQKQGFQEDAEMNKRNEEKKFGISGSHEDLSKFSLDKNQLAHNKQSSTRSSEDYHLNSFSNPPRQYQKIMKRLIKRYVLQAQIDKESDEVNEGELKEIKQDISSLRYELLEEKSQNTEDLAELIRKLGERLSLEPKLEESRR

Cc1ccc(C)c(-n2cc(CNCCc3cnccn3)c(-c3ccccc3)n2)c1
active: activation [1] 152% | activation [2] 54% | activation [10] 40%
inactive: outcome [3] | outcome [4] | outcome [5] | outcome [6] | outcome [7] | outcome [8] | outcome [9] | outcome [11] | outcome [12] | outcome [13] | outcome [14] | outcome [15] | outcome [16]

CN1CCC(CNC(=O)Nc2ccccc2)(c2ccccc2)CC1
inactive: outcome [3] | outcome [4] | outcome [5] | outcome [6] | outcome [7] | outcome [8] | outcome [9] | outcome [10] | outcome [11] | outcome [12] | outcome [13] | outcome [14] | outcome [15] | outcome [16]
active: activation [1] 97% | activation [2] 52%

CC(C)(C)c1cc(Cl)ccc1OCCn1ccnc1
active: activation [1] 57% | activation [12] 17.9% | potentiation [14] 14.1%
inactive: outcome [2] | outcome [3] | outcome [4] | outcome [5] | outcome [6] | outcome [7] | outcome [8] | outcome [9] | outcome [10] | outcome [11] | outcome [13] | outcome [15] | outcome [16]

O=C(C1CCCN(Cc2ccccc2)C1)N1CCc2ccccc2C1 (stereo not given)
inactive: outcome [3] | outcome [4] | outcome [5] | outcome [6] | outcome [7] | outcome [8] | outcome [9] | outcome [11] | outcome [13] | outcome [14] | outcome [15] | outcome [16]
active: activation [1] 105% | activation [2] 94% | activation [10] 71% | activation [12] 40.5%

CCn1c(N2CCN(Cc3ccc([N+](=O)[O-])cc3)CC2)nc2ccccc21
inactive: outcome [3] | outcome [4] | outcome [5] | outcome [6] | outcome [7] | outcome [8] | outcome [9] | outcome [10] | outcome [11] | outcome [13] | outcome [15] | outcome [16]
active: activation [1] 100% | activation [2] 83% | activation [12] 22% | potentiation [14] 18.3%

CCCN(CCC)CCCNc1ccc2nnc(-c3ccc(F)cc3)n2n1
active: activation [1] 92% | activation [12] 41.2%
inactive: outcome [2] | outcome [3] | outcome [4] | outcome [5] | outcome [6] | outcome [7] | outcome [8] | outcome [9] | outcome [10] | outcome [11] | outcome [13] | outcome [14] | outcome [15] | outcome [16]

CCN1CCN(c2ccc(S(=O)(=O)N3CCOCC3)cc2NC(=O)C(C)Oc2cccc(Cl)c2)CC1 (stereo not given)
inactive: outcome [2] | outcome [3] | outcome [4] | outcome [5] | outcome [6] | outcome [7] | outcome [8] | outcome [9] | outcome [11] | outcome [13] | outcome [14] | outcome [15] | outcome [16]
active: activation [1] 83% | activation [10] 38% | activation [12] 11.3%

O=C1/C(=C\c2cc(Cl)c(O)c(Cl)c2)SC(=S)N1Cc1ccccc1
active: activation [1] 118% | potentiation [4] 43% | activation [10] 1320% | potentiation, percent of control [11] 640% | activation [12] 105% | potentiation [14] 27.4% | activation [15] 248% | activation [16] 3240%
inactive: outcome [2] | outcome [3] | outcome [5] | outcome [6] | outcome [7] | outcome [8] | outcome [9] | outcome [13]

Cc1ccccc1OCC(=O)NNC(=S)NC(=O)c1ccco1
active: activation [1] 103% | activation [10] 31.5% | activation [12] 42.5%
inactive: outcome [2] | outcome [3] | outcome [4] | outcome [5] | outcome [6] | outcome [7] | outcome [8] | outcome [9] | outcome [11] | outcome [13] | outcome [14] | outcome [15] | outcome [16]

CCN1CCN(c2ccc(S(=O)(=O)N3CCCCC3)cc2NC(=O)c2cccc(C)c2[N+](=O)[O-])CC1
active: activation [1] 143% | activation [12] 40.7%
inactive: outcome [2] | outcome [3] | outcome [4] | outcome [5] | outcome [6] | outcome [7] | outcome [8] | outcome [9] | outcome [10] | outcome [11] | outcome [13] | outcome [14] | outcome [15] | outcome [16]

Cc1ccc(Sc2cc(C(=O)NCCN(C)C)c3ccccc3n2)cc1
active: activation [1] 91% | activation [12] 24.6%
inactive: outcome [2] | outcome [3] | outcome [4] | outcome [5] | outcome [6] | outcome [7] | outcome [8] | outcome [9] | outcome [10] | outcome [11] | outcome [13] | outcome [14] | outcome [15] | outcome [16]

CCCCN(CC)CCCNC(=O)Cn1nc(Cc2ccncc2)c2ccccc2c1=O
inactive: outcome [3] | outcome [4] | outcome [5] | outcome [6] | outcome [7] | outcome [8] | outcome [9] | outcome [11] | outcome [13] | outcome [14] | outcome [15] | outcome [16]
active: activation [1] 162% | activation [2] 120% | activation [10] 31.5% | activation [12] 53.7%

Cc1cccc2cc(C(c3nnnn3Cc3ccccc3)N3CCN(C)CC3)c(=O)[nH]c12 (stereo not given)
active: activation [1] 118% | activation [10] 29%
inactive: outcome [2] | outcome [3] | outcome [4] | outcome [5] | outcome [6] | outcome [7] | outcome [8] | outcome [9] | outcome [11] | outcome [12] | outcome [13] | outcome [14] | outcome [15] | outcome [16]

CN(C)C(CNC(=O)CCc1c[nH]c2ccccc12)c1ccccc1 (stereo not given)
active: activation [1] 89% | activation [2] 83% | activation [10] 26%
inactive: outcome [3] | outcome [4] | outcome [5] | outcome [6] | outcome [7] | outcome [8] | outcome [9] | outcome [11] | outcome [12] | outcome [13] | outcome [14] | outcome [15] | outcome [16]

CC1(c2ccc(Cl)cc2Cl)OCC(Cn2ccnc2)O1 (stereo not given)
inactive: outcome [2] | outcome [3] | outcome [4] | outcome [5] | outcome [6] | outcome [7] | outcome [8] | outcome [9] | outcome [11] | outcome [13] | outcome [14] | outcome [15] | outcome [16]
active: activation [1] 89% | activation [10] 48.5% | activation [12] 19.9%
